Measurements taken from PubChem BioAssay AID463173 (ICCB-Longwood Screening Facility, Harvard Medical School, 2010).
Out of some 52,000 compounds screened, about 4,300 (8.3%) were called active. The entries come from a sample that favours actives as a whole. Values without a mark were called inactive. No stated cut-off is given here; in the data, active means survival mostly below about 52% (no sharp cut-off); inactive means mostly above about 56%.

system: DeltatarO mutant; test: S. aureus survival, RN4220 and DeltatarO strains – OD600, teichoic acid synthesis inhibitors, primary screen (AID 463173); conditions: S. aureus RN4220 wild type/DeltatarO growth, OD600, 18 h, stronger effect = lower value, screened at 18.75 µg/mL (by protocol)

Compound	survival
CCc1cccc(NC(=O)CSc2ncc3c(n2)-c2ccccc2N(Cc2ccccc2C)S3(=O)=O)c1	8% (active)
Cc1cccc(-c2nc(N3CCN(c4ccc(F)cc4)CC3)c3ccccc3n2)c1	54%
COc1ccc(-c2csc3ncnc(Nc4cccc(OC)c4)c23)cc1	69%
COc1ccc(-c2cc(C(F)(F)F)n3nc(C(=O)Nc4cccc(Cl)c4C)cc3n2)cc1	70%
Cc1ccc(C(c2nnnn2Cc2ccccc2)N2CCC(C)CC2)cc1 (configuration not stated)	70%
Cc1cc(C)c(C#N)c(SCc2cccnc2)n1	53%
COc1ccc(C(=O)Nc2ccc3nc4n(c(=O)c3c2)CCCCC4)cc1OC	91%
S=C(NCc1ccc2c(c1)OCO2)Nc1ccccc1	97%
COc1ccc(NC(=O)/C(C#N)=C/c2ccc(OCc3cc(=O)n4nc(C)sc4n3)cc2)cc1	61%
Cc1ccc(NC(=O)c2nc(S(C)(=O)=O)ncc2N(Cc2ccccc2)Cc2ccco2)c(C)c1	53%
COc1ccc(OC)c(Nc2nc3ccccc3nc2-n2nc(C)cc2C)c1	16% (active)
CCc1ccc(NC(=O)Cn2nnc(C(=O)Nc3ccc(F)cc3)c2N)cc1	99%
Cc1cccc(-n2ccnc2SCC(=O)Nc2nc3ccccc3s2)c1	93%
Cc1occc1-c1nnc(SCC(=O)NCc2ccc3c(c2)OCO3)n1CC(C)C	88%
CCCCOC(=O)c1ccc(Nc2nc3ccccc3c3nnc(C)n23)cc1	25% (active)
Fc1ccc(C(Nc2ccccc2Cl)c2nnc(-c3ccccc3Cl)o2)cc1 (configuration not stated)	83%
CCOc1ccccc1C(=O)Nc1cc2c(cc1N1CCOCC1)n(C)c(=O)n2C	77%
CC(Nc1ncnc2c1cnn2-c1cccc(Cl)c1)c1ccccc1 (configuration not stated)	124%
Cc1ccc(NC(=O)CSc2nc(=O)n(CCN3CCOCC3)c3c2CCC3)c(C)c1	73%

Compound	survival
Cc1ccc(-c2noc(CNC(=O)c3ccccc3)n2)cc1	63%
COc1ccc(S(=O)(=O)N2CCN(c3cccc(C)c3C)CC2)c2ccccc12	152%
CCCc1cnc2c(c1SCC(=O)NCc1ccc(C)cc1)c(=O)n(C)c(=O)n2C	-4% (active)
C=CCn1c(SC(C)C)nc2sc3c(c2c1=O)CCCC3	71%
COc1cc(-c2noc(-c3ccc(NCCc4ccccc4)c([N+](=O)[O-])c3)n2)cc(OC)c1OC	66%
CCOC(=O)c1cnc2c(C)c(Cl)ccc2c1NCCc1ccccc1	-3% (active)
O=C(NC1CCCC1)c1ccc2c(c1)N(Cc1ccccc1F)C(=O)c1ccccc1S2	81%
Cc1ccc(-c2nc(C(=O)Nc3cccc(C#N)c3)c3n2CCCCC3)cc1	88%
Cc1ccc(CSCCNC(=O)CN(c2cccc(C)c2C)S(=O)(=O)c2ccccc2)cc1	52%
Cc1ccc(S(=O)(=O)Nc2cc3c(cc2NCc2ccccc2)n(C)c(=O)n3C)cc1	73%
O=[N+]([O-])c1cc(-c2nc(-c3ccccc3)no2)ccc1NCc1cccnc1	47% (active)
CCC(Cc1ccccc1)NC(=O)CN1C(=O)COc2ccc(S(=O)(=O)N3CCCCCC3)cc21 (configuration not stated)	113%
O=C(Nc1ccc2nc(SCC(=O)N3CCCC3)sc2c1)c1ccc(Br)cc1	92%
CCOc1ccc(N2CC(c3nc4ccccc4n3CCCOc3ccc(OC)cc3)CC2=O)cc1 (configuration not stated)	44% (active)
CCc1cccc(C)c1NC(=O)C1CCN(S(=O)(=O)c2cc(Br)cc3c2N(C(C)=O)CC3)CC1	59%
COc1ccc(Br)cc1C(=O)Nc1ccc(-c2nc3cc(Cl)ccc3o2)cc1	43% (active)
CN(C(=O)c1c[nH]c2ccc(S(=O)(=O)Nc3cccc(C(F)(F)F)c3)cc2c1=O)C1CCCCC1	72%
Cc1cccc(Cc2cnc(NC(=O)C3Cc4ccc(C)cc4C(=O)O3)s2)c1 (configuration not stated)	85%
O=C(NCc1ccccc1)c1cnc2sc(N3CCCC3)nn2c1=O	77%

Compound	survival
CCCCOC(=O)c1ccc(NC(=O)Cn2nnc3sc4c(c3c2=O)CCCC4)cc1	67%
COc1ccc(N2CCN(C(=O)c3nc(-c4ccc(Cl)cc4)n4c3CCCCC4)CC2)cc1	81%
CC(=NCCCn1ccnc1)c1c(C(F)(F)F)[nH]n(-c2nc3ccccc3s2)c1=O	120%
COc1cccc2sc(NC(=O)c3ccc4c(c3)OCCO4)nc12	88%
CCOC(=O)c1cc2c(=O)n3ccccc3nc2n(C(C)C)c1=NC(=O)c1c(-c2c(F)cccc2Cl)noc1C	151%
COc1ccc(-c2[nH]ncc2C(=O)NCc2cccc(Cl)c2)cc1	62%
Cc1ccc(NC(=O)CCS(=O)(=O)c2cc(Br)cc3c2N(C(=O)C2CC2)CC3)cc1	90%
O=C(CC1N=C2c3ccccc3N=C(SCc3ccc(F)cc3)N2C1=O)NC1CCCCC1 (configuration not stated)	124%
CCOC(=O)c1ccc2c(c1)sc1nc(-c3ccc(OCC)cc3)cn12	44% (active)
CCOc1ccccc1CNCc1cccn1-c1nnc(N2CCN(c3ccccc3)CC2)s1	47% (active)
O=C(Nc1cccc(C(F)(F)F)c1)c1cccnc1NCCO	77%
Cc1ccccc1CN1C(=O)c2ccccc2Sc2ccc(C(=O)NCc3ccccc3)cc21	37% (active)
CCCCN(CCCC)C1=C(C(=O)c2ccccc2)N(C)S(=O)(=O)c2ccccc21	72%
COc1cc(OC)c(NC(=O)C(C)n2c(=O)cc(-c3ccccc3)c3c(C)nn(C)c32)cc1Cl (configuration not stated)	83%
Cc1cccn2c(=O)c(/C=C(\C#N)c3nc4ccccc4[nH]3)c(Oc3ccc(C(C)(C)C)cc3)nc12	93%
COc1cc(/C=C/c2nc(C#N)c(NC3CCCCC3)o2)cc(OC)c1OC	32% (active)
O=S(=O)(c1ccc2nc(N3CCN(c4ccccc4)CC3)ccc2c1)N1CCCCC1	6% (active)
O=C(CNCC1CCCO1)Nc1ccccc1-n1cccc1 (configuration not stated)	70%
O=C(Nc1ccc2ncccc2c1)c1ccccc1	94%
